# Screens (PubChem BioAssay)
# Tau fibril ThT = qHTS for Inhibitors of Tau Fibril Formation, Thioflavin T Binding. Microtubule-associated protein tau (Homo sapiens), P10636. recombinant tau K18 P301L, heparin-induced fibrillization, ThT fluorescence. Potency, µM (highest dose often 57.4 µM), for inactives: top-dose activity, negative = inhibition, hits mostly inhibitors. hit rate 2.1% among 270,000; further: nearly all actives have a fitted effect of over 55% in size
# Target sequence (P10636 561-689 P618L limits assumed): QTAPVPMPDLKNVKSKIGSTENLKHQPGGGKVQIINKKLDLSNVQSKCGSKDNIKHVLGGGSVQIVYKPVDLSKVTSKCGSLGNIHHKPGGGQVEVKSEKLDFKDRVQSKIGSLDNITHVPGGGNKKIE
#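 Recombinant human tau K18 fragment […] carrying P301L, 15 uM unlabeled plus 0.24 uM Alexa 594-labeled, was fibrillized with 20 uM heparin in 100 mM sodium acetate pH 7 for 6 hr at 37 C; 30 uM ThT fluorescence read after 1 hr.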
# TexasRed fluor = Total Fluorescence Counterscreen for Inhibitors of the Interaction of Thyroid Hormone Receptor and Steroid Receptor Coregulator 2; TRb/SRC2 Texas Red total fluorescence interference; Potency, µM (titrated, usually from 106 µM), for inactives: at the top dose fluorescence change, negative = quenching; hit rate 0.29% among 280,000; AID 1479, 2009; active means well fitted curve in either direction with a large enough effect; inconclusive means small, poorly fitted or top-dose-only effect
#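 Flags fluorescent or light-absorbing compounds by total fluorescence, S + 2P, at 555 nm excitation and 632 nm emission. Mixture: 20 nM Texas Red SRC2 peptide, 0.6 uM human TRb LBD, 1 uM T3, 5% DMSO; compound exposure 5 h at ambient temperature.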
# Tau fibril FP = qHTS for Inhibitors of Tau Fibril Formation, Fluorescence Polarization; K18 P301L tau heparin fibrillization, Alexa594 FP, 6 h; Potency, µM (doses to about 57.7 µM), inactives show at the highest dose activity, negative = inhibition, actives largely listed as inhibitors; hit rate 0.39% among 280,000; AID 1468, 2008; further: nearly all actives have a fitted effect of over 55% in size
#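 Quantitative HTS format: compounds meet 15 uM recombinant K18 P301L tau and Alexa 594-tau tracer in 100 mM sodium acetate pH 7; 20 uM heparin triggers fibrillization at 37 C over 6 hr; FP gives the signal.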
# Tau fluor cs = Counterscreen qHTS for Inhibitors of Tau Fibril Formation, Fluorescence Polarization. tau K18 P301L (four-repeat tau fragment) Alexa594 fluorescence, heparin fibrillization. Potency, µM (doses to about 57.7 µM), for inactives: top-dose activity change, negative = decrease. hit rate 0.93% among 280,000. AID 1463, 2008; further: nearly all actives have a fitted effect of over 55% in size
#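 Human K18 P301L tau (15 uM unlabeled plus 0.24 uM Alexa 594-labeled, final) in 100 mM sodium acetate pH 7 was mixed with compound and 20 uM heparin and incubated 6 hr at 37 C.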
# GoLoco inh red = qHTS Assay for Inhibitors of RGS12 GoLoco Motif Activity (Red Fluorophore). hit rate 0.44% among 230,000. Gai1:RGS12 GoLoco peptide FP, rhodamine, 10 min. AID 880, 2007. Potency, µM (highest dose often 61.6 µM), for inactives: top-dose activity, negative = inhibition, most hits filed as inhibitors. Guanine nucleotide-binding protein G(i) subunit alpha-1 (Homo sapiens), P63096; active means well fitted inhibition curve with a large enough effect, not every such curve was filed as active; inactive means no such curve, though single readings can be large or run the other way; further: nearly all actives have a fitted effect of over 30% in size
# TRb-SRC2 inh = qHTS for Inhibitors of the Interaction of Thyroid Hormone Receptor and Steroid Receptor Coregulator 2; Thyroid hormone receptor beta (Homo sapiens), P10828; TRbeta-SRC2 peptide binding, fluorescence polarization; receptor liganded with 1 µM T3; Potency, µM (series often up to 106 µM), without a hit: at the top dose activity change, negative = inhibition, actives largely listed as inhibitors; hit rate 0.065% among 280,000;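 further: plate controls were bound peptide for no effect and peptide without receptor for full effect; nearly all actives have a fitted effect of over 50% in size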
# Target sequence (P10828 whole entry, looked up): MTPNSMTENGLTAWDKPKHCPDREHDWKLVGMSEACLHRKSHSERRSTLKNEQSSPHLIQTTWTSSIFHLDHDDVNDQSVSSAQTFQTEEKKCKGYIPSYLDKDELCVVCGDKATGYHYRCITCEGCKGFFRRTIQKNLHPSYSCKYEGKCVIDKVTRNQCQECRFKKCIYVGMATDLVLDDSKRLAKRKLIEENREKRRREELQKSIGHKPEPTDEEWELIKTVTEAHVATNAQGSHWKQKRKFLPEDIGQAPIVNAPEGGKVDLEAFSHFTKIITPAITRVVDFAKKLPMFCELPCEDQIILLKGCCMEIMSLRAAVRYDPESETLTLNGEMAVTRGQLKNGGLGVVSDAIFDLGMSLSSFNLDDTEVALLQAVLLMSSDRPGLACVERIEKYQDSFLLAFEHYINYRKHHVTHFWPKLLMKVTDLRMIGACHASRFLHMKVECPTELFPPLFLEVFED
#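 Each compound concentration gave % activity, normalized to unbound and bound Texas Red SRC2 controls, from polarization read after 5 hr ambient incubation with T3-loaded human TRb LBD.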
# * hit, by the source's call; u = inconclusive; x = not tested or not shown; [ ] = dose if it differs, or a comment. The list is not random: actives were taken first. Their share in the collection is about 3.2%. Unless noted, the call rests on the fitted dose curve; in most records, active means well fitted curve in the direction sought with a large enough effect; inconclusive means small, poorly fitted or top-dose-only effect, or another doubt; inactive means no such curve, though single readings can be large; an effect the other way counts as inactive or inconclusive. Unless noted, on the % scale 0 is the no-effect control and ±100 the full control effect; potency means the concentration at half of the fitted maximal effect.
SMILES,Tau fibril ThT,TexasRed fluor,Tau fibril FP,Tau fluor cs,GoLoco inh red,TRb-SRC2 inh
Cc1cccc(N2CCN(c3ncnc4c3nc3n4CCCCC3)CC2C)c1 (configuration not stated),u,-2.6%,-3.8%,-20.4%,x,4.8%
Cc1ccc(S(=O)(=O)/N=C2/C=C(Sc3ncn[nH]3)C(=O)c3ccccc32)cc1,3.55µM*,-15.7%,14.1µM*,u,-31.4%,28.2µM*
Cc1[nH]c2c(C)cccc2c1CCNC(=O)c1ccc2c(c1[N+](=O)[O-])C(=O)c1ccccc1C2=O,u,1.1%,5.9%,7.94µM*[quencher],-2.3%,6.4%
O=C(NNc1c2ccccc2nc2ccccc12)c1ccc(O)cc1,u,0.2%,1.6%,u,88.5%,-5.8%
O=C(CO/N=C/c1cccc([N+](=O)[O-])c1)Nc1ccc2ccccc2c1,u,1.0%,-5.5%,12.6µM*[quencher],-15.2%,-2.8%
CC1Cc2cc(S(=O)(=O)CCC(=O)Nc3ccc(F)cc3)ccc2N1C(=O)C1CC1 (configuration not stated),11.6%,-0.7%,1.7%,5.1%,x,-0.8%
NS(=O)(=O)c1ccc(N/N=C/c2ccc(O)cc2O)c([N+](=O)[O-])c1,2.24µM*,-7.7%,-2.4%,u,9.3%,1.8%
Cc1ccc(NC(=O)CSc2nc3nccnc3c(=O)n2CCc2c[nH]c3ccccc23)cc1C,0.1%,-21.5%,u,-10.7%,x,-1.0%
NS(=O)(=O)c1ccc(N/N=C/c2ccc(O)c(O)c2O)c([N+](=O)[O-])c1,2µM*,u,5.01µM*,2µM*[quencher],-10.7%,2.0%
CCCC(=O)C1=C(c2ccccc2)C(C#N)(C#N)C(C#N)=C1N,28.2µM*,19.0%,u,u,24.6%,u
CCOC(=O)CC1=NN(c2ccccc2)C(=O)/C1=C\c1ccc(N(C)C)cc1,25.1µM*,-2.4%,9.4%,u,98.6%,8.2%
C(=N\Nc1nc(-c2ccccc2)cs1)/c1cccnc1,15.8µM*,-4.3%,12.1%,15.8µM*[quencher],-6.8%,2.1%
O=S(=O)(O)[C@@H](CO)c1ccccc1 (tested in a mixture with another compound),x,x,x,x,4.0%[14.2 µM],x
COc1cc(C2C(C(=O)Nc3ccccc3)=C(C)Nc3nnnn32)cc(OC)c1OC (configuration not stated),-5.2%,-1.1%,-7.8%,-11.1%,x,-12.0%
O=C(NNc1c2ccccc2nc2ccccc12)C(O)c1ccccc1 (configuration not stated),14.1µM*,-3.0%,10.9%,u,4.0%,-2.8%
COc1ccc(Nc2nc(-c3ccc(OC)cc3)cs2)cc1,u,-2.9%,5.5%,u,1.6%,-1.9%
O=C(Cn1cc(SCc2ccccc2F)c2ccccc21)N1CCCCC1,-10.2%,-0.2%,-1.8%,-11.7%,x,-0.5%
CCc1cc(-c2oncc2-c2ccc(OC)cc2)c(O)cc1OC,x,-3.0%,x,x,x,-6.3%
O=C1CCCC(=O)N1c1ccc(N2CCN(c3ccc([N+](=O)[O-])cc3)CC2)c([N+](=O)[O-])c1,3.98µM*,-8.2%,-0.2%,-20.2%,-1.8%,8.5%
CCn1c(/C=C2\C(=O)N(C(C)C)c3ccccc32)nc2ccccc2c1=O,u,-3.3%,6.5%,-13.8%,-0.2%,3.0%
CS(=O)(=O)N1CCc2cc(C(=O)Nc3ccc(Cl)c(C(F)(F)F)c3)ccc21,17.0%,0.5%,20µM*,u,x,2.9%
CC1=NN(c2ccccc2)C(=O)/C1=C/C=C/c1ccc(N(C)C)cc1,2µM*,14.1%,u,2.51µM*[quencher],155.0%,23.1%
Cc1ccc(N/N=C2\CC(=O)c3ccccc32)cc1Cl,7.08µM*,0.6%,u,u,9.7%,2.6%
O=[N+]([O-])c1ccc(O)c(/C=N/n2cnnc2)c1,-11.6%,-3.5%,-6.9%,-6.6%,-3.7%,-11.9%
Cc1cn([C@@H]2C[C@H](N=[N+]=N)[C@H](CO)O2)c(=O)[nH]c1=O,x,-4.1%[53 µM],x,x,7.3%[21.6 µM],-1.2%[53 µM]
SMILES,Tau fibril ThT,TexasRed fluor,Tau fibril FP,Tau fluor cs,GoLoco inh red,TRb-SRC2 inh
CCCc1nn2c(=O)cc(COC(=O)c3ccc(NC(=O)CCc4ccccc4)cc3)nc2s1,0.5%,-1.2%,-6.4%,0.7%,x,-4.7%
O=C(NCc1ccccc1Cl)C1CCN(C(=O)N2CCOc3ccccc32)CC1,-0.1%,-11.0%,-9.4%,-5.7%,x,-3.0%
C/C=C\C1=CCCC1Nc1ncnc2ccc(-c3c(C)noc3C)cc12 (configuration not stated),x,0.1%,x,x,x,-6.9%
COc1cc(CN(C(=S)NCC(=O)NC2CC2)C2CCCC2)cc(OC)c1OC,-10.0%,0.0891µM*[quencher],1.1%,-11.1%,11.8%,u
CCOC(=O)C1=c2s/c(=C\c3ccncc3)c(=O)n2C(N)=C(C(=O)OC)C1c1ccncc1 (configuration not stated),u,-1.4%,-11.9%,-17.6%,10.9%,4.4%
COC(=O)c1c(C)nc(C)c(C(=O)OC)c1-c1ccccc1[N+](=O)[O-],x,-3.2%,x,x,x,-4.8%
CC(=O)Oc1ccc(-c2csc(Nc3ccc(S(N)(=O)=O)cc3)n2)cc1,0.4%,-7.4%,10.9%[2.34 µM],12.2%[2.34 µM],16.0%,5.3%
COc1ccc(CNC(=O)c2cnn(-c3ccc(C)cc3)c2-n2cccc2)cc1OC,-17.1%,-7.1%,-0.4%,-8.9%,x,0.6%
COc1ccc(-c2[nH]c(-c3ccc(F)cc3)nc2SCC(=O)NCc2ccco2)cc1OC,u,-3.5%,u,u,6.4%,5.6%
Nc1nc(N)c(N=Nc2ccc(C(=O)O)cc2)c(N)n1,14.1µM*,-5.0%,4.5%,-9.9%,6.9%,-0.6%
Cn1nc(-c2ccccn2)nc2c(=O)n(C)c(=O)nc1-2,5.62µM*,-3.4%,u,-19.5%,-6.1%,u
